# Reference: PubChem BioAssay AID602441 (National Center for Advancing Translational Sciences (NCATS), 2012)
# Hit rate of the full screen: of about 1,300 compounds, fewer than 10 were called active. Not shown: some 9% with an inconclusive outcome. Calls come from the whole dose curve; as a rule, active = well fitted curve in the direction sought with a large enough effect; inconclusive = small, poorly fitted or top-dose-only effect, or another doubt; inactive = no such curve, though single readings can be large or run the other way. A selection follows. A call without a number means that no potency is given here.
# Test: qHTS for antagonists of the Thyroid Stimulation Hormone Receptor: Hit Validation in Parental Cell Line
# Conditions: parental HEK293 cells lacking TSHR, counter-screen; series mostly up to 56.9 µM
# Source text: The thyroid-stimulating hormone receptor (TSHR) is a member of the 7 trans-membrane-spanning receptor (7TMR) family of cell surface receptors. TSHR-mediated hyperthyroidism is important in thyroid pathology. The development of small molecule antagonists of TSHR may lead to therapeutic approaches for TSHR-mediated hyperthyroidism caused by constitutively activating mutations or stimulating auto-antibodies associated with Graves' disease. Graves' disease is the leading cause of hyperthyroidism and is caused by autoantibodies that stimulate TSHR (TsAbs) causing thyroid growth and unregulated overproduction of thyroid hormones and existing treatments have liabilities (agranulocytosis). In addition, TSHRs are known to be expressed in multiple extrathyroidal tissues including bone, brain, kidney, testis, fat and cells of the immune system but the role of the TSHR in these tissues is not clear. Therefore, TSHR antagonists/inverse agonists could be used as probes of extrathyroidal TSHR function. Finally, TSHR inverse agonists, which are a subclass of antagonists that inhibit agonist-independent (or basal or constitutive) TSHR signaling, could be used to inhibit TSH-independent signaling in patients with recurrent or metastatic thyroid cancer who are receiving thyroid hormone to suppress TSH.
# In collaboration between scientist from the NCGC and the NIDDK, a miniaturized HTRF high-throughput screen was developed. It's a cell based assay, where an anti cAMP antibody contains a fluorescent cryptate tag (excitation 337 nm; emission 620 nm) and the acceptor is cAMP-d2 (excitation 620 nm; emission 665 nm). When antibody and cAMP-d2 interact and are excited by a 337 nm light, a FRET occurs resulting in emission at 665 nm. The assay is competition between cAMP-d2 and cAMP (from the cell lysate). The homogeneous protocol allows for one step dispense after stimulation that is automation friendly. This is a hit validation assay in a counterscreen using parental HEK 293 cells lines.
# NIH Chemical Genomics Center [NCGC]
# NIH Molecular Libraries Probe Centers Network [MLPCN]
# Assay Provider: Marvin Gershengorn, NIDDK
# An anti cAMP antibody contains a fluorescent cryptate tag (excitation 337 nm; emission 620 nm) and the acceptor is cAMP-d2 (excitation 620 nm; emission 665 nm). When antibody and cAMP-d2 interact and are excited by a 337 nm light, a FRET occurs resulting in emission at 665 nm. The assay is competition between cAMP-d2 and cAMP (from the cell lysate). The homogeneous protocol allows for one step dispense after stimulation that is automation friendly. This assay uses parental HEK-EM 293 cells
row,SMILES,Potency
1,COc1ccc(NC(=O)c2ccc(-c3ccccc3)cc2)cc1NS(=O)(=O)c1ccc(F)cc1,inactive
2,COc1ccc(C)cc1-n1nnnc1SCc1cc(=O)n2cc(C)ccc2n1,inactive
3,COCC1CCCCN1C(=O)C1CCN(c2nc(-c3ccccc3)nc3c2CCC3)CC1 (stereo not given),inactive
4,O=C(Nc1ccc(Br)cc1)c1cccc(S(=O)(=O)Nc2cnc3ccccc3c2)c1,inactive
5,Cc1ccc(-c2csc(NC(=O)c3ccc4c(=O)n5c(nc4c3)CCCCC5)n2)cc1,inactive
6,O=c1c2ccccc2nnn1CSc1nnc(-c2cccs2)n1Cc1ccccc1,inactive
7,N#C/C(=C\c1ccc(Oc2ccc(C(F)(F)F)cc2[N+](=O)[O-])cc1)c1nc2ccccc2[nH]1,inactive
8,CCOC(=O)c1sc(NC(=O)c2cc(-c3ccccc3C)nc3ccccc23)c(C#N)c1C,inactive
9,COCC(C)n1c(COc2ccccc2F)nnc1SCc1c(C)noc1C (stereo not given),inactive
10,CC(NC(=O)c1ccc([N+](=O)[O-])o1)C1CC2CCC1C2 (stereo not given),inactive
11,Cc1ccc(C2=NS(=O)(=O)N(C)C(C(=O)NCc3ccc(F)cc3)=C2)cc1,inactive
12,Cc1cc(Br)ccc1OCC(=O)NC1CCCC1,inactive
13,Cc1ccc(CSc2nnc(SCC(=O)N/N=C/c3c(C)nn(-c4ccccc4)c3C)s2)cc1,inactive
14,O=C(CNc1ccc(C(F)(F)F)cc1)Nc1cccc(S(=O)(=O)N2CCCC2)c1,inactive
15,O=C(c1cc(COc2cccc3cnccc23)on1)N1CCCC(CCCO)C1 (stereo not given),inactive
16,Cc1nn(-c2nc3ccccc3s2)c(N)c1-c1ccccc1,inactive
17,Clc1cc(Cl)c(OCc2nc(-c3ccccn3)no2)cc1Cl,inactive
18,COc1cc(/C=C(\C#N)c2nc3ccccc3s2)cc([N+](=O)[O-])c1O,inactive
19,O=C(Nc1ccn(Cc2ccccc2F)n1)c1ccc(COc2ccccc2Cl)cc1,inactive
20,Cc1ccc(NC(=O)C(C)c2ccc(-c3ccccc3)c(F)c2)cc1 (stereo not given),inactive
21,Cc1cccc(NC(=O)C2C3CCC4C(CCC32)C4(Cl)Cl)c1 (stereo not given),inactive
22,COC(=O)c1ccc(/C(O)=C(\C#N)c2nc3ccccc3s2)cc1,inactive
23,CCn1c(=NC(=O)CSC(C)=O)sc2ccccc21,inactive
24,CCCOc1ccc(-c2cc(C(=O)NCC3CCCO3)c3ccccc3n2)cc1 (stereo not given),inactive
25,CC1CC(C)CN(C(=O)c2ccc3c(=O)n(Cc4ccc5c(c4)OCO5)c(=S)[nH]c3c2)C1 (stereo not given),inactive

row,SMILES,Potency
1,COc1cccc(CN(C)C(=O)c2ccc(Oc3ccccc3)cc2)c1OC,inactive
2,CCc1nnc(NC(=O)c2ccc(Cl)c(S(=O)(=O)N3CCc4ccccc43)c2)s1,inactive
3,CCCC(=O)N(C1CC(C)C(C#N)(C#N)C1(C#N)C#N)N(C)C (stereo not given),inactive
4,Cc1nn(CCCC(=O)Nc2cc(Oc3ccccc3)cc([N+](=O)[O-])c2)c(C)c1[N+](=O)[O-],inactive
5,O=S(=O)(/N=C(/Nc1cccc2ccccc12)c1ccccc1)c1cccs1,inactive
6,O=C(NCCc1ccccc1)C(=O)NCC1OCCCN1S(=O)(=O)c1cc(F)ccc1F (stereo not given),inactive
7,Cc1ccc(C(=O)Nc2nc(-c3ccc(F)cc3)cs2)o1,inactive
8,Cc1ccc(C)c(C(=O)OCC(=O)Nc2cccc(S(=O)(=O)N3CCCCC3)c2)c1,inactive
9,Cc1nc2ncnn2c(N2CCCC(C(=O)Nc3ccccc3Br)C2)c1C (stereo not given),inactive
10,CCN(CC)S(=O)(=O)c1cccc(NC(=O)CNc2cccc(S(=O)(=O)N3CCOCC3)c2)c1,inactive
11,CCN(CC)S(=O)(=O)c1cccc(C(=O)/C=C2/N(C)c3ccccc3C2(C)C)c1,inactive
12,Cc1ccc(C)c(S(=O)(=O)N2CCN(C(=O)C3CCN(c4ncnc5sc(C)c(C)c45)CC3)CC2)c1,inactive
13,O=C(/C=C/c1ccc(Cl)cc1Cl)NCCSCc1ccccc1,inactive
14,C=CCn1c(SCC(=O)c2cccs2)nc2sc(CC)cc2c1=O,inactive
15,CSc1cnn(Cc2ccccc2)c(=O)c1SCc1ccccc1,inactive
16,O=C(Cn1nc(Cc2cccnc2)c2ccccc2c1=O)NCC1COc2ccccc2O1 (stereo not given),inactive
17,CCCOc1ccc(CSc2nc3ccccc3[nH]2)cc1,inactive
18,Cc1cc(C)c(-c2csc(NC(=O)/C=C/c3cccs3)n2)c(C)c1,inactive
19,Cc1ccc(Oc2cc(NC(=O)CCCn3nc([N+](=O)[O-])cc3C)cc([N+](=O)[O-])c2)cc1,inactive
20,Cc1ccccc1Oc1cc(-n2ncc(Cl)c(Cl)c2=O)ncn1,inactive
21,O=C(Nc1nnc(C(F)(F)F)s1)c1ccc(Br)s1,inactive
22,N#C/C(=N/Nc1ccc(OC(F)(F)F)cc1)C(N)=S,inactive
23,Cc1cc(C)c(S(=O)(=O)c2c(C)cccc2C)c(Cl)n1,inactive
24,O=C(Nc1nnc(S(=O)(=O)N2CCCCC2)s1)c1cccc(Br)c1,inactive
25,COc1ccc(C(=O)c2ccccc2)c2c(O)ccc(C(=O)c3ccccc3)c12,inactive

row,SMILES,Potency
1,CCCc1ccc(-c2c(C)sc(NC(=O)c3ccnn3C)c2C#N)cc1,inactive
2,COc1ccc(C(=O)/C(=C\c2ccco2)N2C=CC=CC2=C(C#N)C#N)cc1,inactive
3,CCc1noc(C)c1C(=O)Oc1ccc(N(C)S(=O)(=O)c2ccc(C)cc2)cc1,inactive
4,CC(C)C(c1nnnn1Cc1ccco1)N1CCN(c2nc3ccccc3s2)CC1 (stereo not given),inactive
5,O=C(NCC1CCCN(C(=O)c2cccc(C(F)(F)F)c2)C1)c1ccc(F)cc1 (stereo not given),inactive
6,O=C(CC1S/C(=N/N=C2CCCCCC2)NC1=O)Nc1ccc(Br)cc1F (stereo not given),inactive
7,CSc1cccc(NC(=O)C2CCCN(S(=O)(=O)c3ccc(F)cc3)C2)c1 (stereo not given),inactive
8,COC(=O)c1sc(-c2ccc(Cl)cc2)cc1NC(=O)/C=C/C(=O)O,inactive
9,N#CC(C#N)=C1C=CC=CN1/C(=C\c1ccco1)C(=O)c1ccccc1,inactive
10,Cc1noc(C)c1COc1ccccc1C(=O)N(C)Cc1ccc(C(C)(C)C)cc1,inactive
11,O=c1cc(C(F)(F)F)[nH]c2ccc(OC(F)(F)F)cc12,inactive
12,CCOc1ccc(-c2csc(/C(C#N)=C\c3ccc(O)c([N+](=O)[O-])c3)n2)cc1,inactive
13,O=C(COc1ccccc1/C=C1\SC(=S)NC1=O)Nc1ccc(F)cc1,inactive
14,CC1CCCCN1C(=O)CSCC(=O)Nc1nc(-c2cccs2)cs1 (stereo not given),inactive
15,Cc1sc2nc(-c3ccccn3)[nH]c(=O)c2c1-c1ccccc1,inactive
16,COc1ccccc1CNc1ncnc2sccc12,inactive
17,CC1=C(OC(=O)c2ccccc2)C(C)(C)C(c2ccccc2)OC1=O (stereo not given),inactive
18,Nc1ncc(Br)cc1S(=O)(=O)Nc1cc(C(F)(F)F)cc(C(F)(F)F)c1,inactive
19,COC(=O)c1ccc(COc2cc(O)c3c(c2)OC(C)(C)CC3=O)cc1,inactive
20,CS(=O)(=O)c1ccc(C(=O)OCC(=O)NC(=O)C2CCCCC2)cc1[N+](=O)[O-],inactive
21,Cc1ccc([N+](=O)[O-])cc1S(=O)(=O)Nc1ccc(-c2ccc(N3CCCC3)nn2)cc1,inactive
22,O=C(Nc1nc(-c2cccs2)c(-c2cccs2)s1)C1CCCC1,inactive
23,O=S(=O)(Nc1cccnc1)c1cc(Cl)ccc1Cl,inactive
24,Cc1cccc(OCCCCc2c(C)n[nH]c2C)c1C,inactive
25,N#Cc1c(C(F)(F)F)cc(-c2ccc(Cl)cc2)[nH]c1=O,inactive

row,SMILES,Potency
1,Cc1ccc(OCc2cc(C(=O)NC3CCCCC3)no2)cn1,inactive
2,COc1ccc(OC)c2c1C(=O)C(Cl)=C(Cl)C2=O,inactive
3,COc1ccc(C(=O)Nc2ccc(Cl)c(S(=O)(=O)Nc3ccccc3OC)c2)cc1,inactive
4,COc1ccc(NS(=O)(=O)c2ccc(N/N=C(\C)c3ccncc3)c([N+](=O)[O-])c2)cc1,inactive
5,COc1ccc(CNC(=O)C(c2ccco2)N(C(=O)c2snc(C(N)=O)c2N)c2cccc(OC)c2)cc1 (stereo not given),inactive
6,CCOC(=O)c1c(-c2ccccc2)csc1NC(=O)CSc1nnnn1C,inactive
7,O=C(Nc1ccncc1)c1cccc(S(=O)(=O)N2CCc3ccccc32)c1,inactive
8,COc1ccc(CN(C)C(=O)COC(=O)c2cnc(Cl)c(Cl)c2)cc1,inactive
9,COc1ccc(-c2csc3ncnc(N4CCN(S(=O)(=O)c5cccs5)CC4)c23)cc1,inactive
10,COc1ccc(C2=NS(=O)(=O)N(C)C(C(=O)Nc3ccc4c(c3)OCO4)=C2)cc1OC,inactive
11,COCCn1nnnc1C(c1cccs1)N1CCN(c2cc(C)ccc2C)CC1 (stereo not given),inactive
12,COc1ccc(-c2c(C(F)(F)F)[nH]n3c(=O)cc(-c4ccccc4)nc23)cc1,inactive
13,COc1ccccc1C(=O)COC(=O)/C=C/c1ccccc1,inactive
14,CCCCc1c(C)nc2nc(SCc3ccc(Cl)cc3)[nH]n2c1=O,inactive
15,Cc1ccc(-n2c(Cl)c(Cl)nc(Cl)c2=O)cc1,inactive
16,Cc1ccc(C2(c3ccc(C)cc3)CC2C(=O)Nc2ccc([N+](=O)[O-])cc2O)cc1 (stereo not given),inactive
17,Cc1cc(C)n(C(=O)/C(C#N)=N/Nc2cc(Cl)cc(Cl)c2)n1,inactive
18,N#CC(C#N)=NNc1ccc(S(=O)(=O)N2CCCCC2)cc1,inactive
19,C=CC(C)(C)c1c2occc2c(O)c2ccc(=O)oc12,inactive
20,Cc1nn(Cc2ccc(Cl)cc2)c(C)c1NC(=O)c1noc2c1CCc1ccccc1-2,inactive
21,Cc1cc2c(NCc3ccccc3)ncnc2s1,inactive
22,CC(C)C(C)NC(=O)COc1ccc(Sc2ccc(OCC(=O)NC(C)C(C)C)cc2)cc1 (stereo not given),inactive
23,Cc1ccc(S(=O)(=O)/N=C2/NC(=O)/C(=C\c3cc(Br)cc(Br)c3O)S2)cc1,inactive
24,N#C/C(=C(/O)COC(=O)c1ccc(C#N)cc1)c1nc2ccccc2s1,inactive
25,Cc1cc(NC(=O)CC(C)C)c(=O)n(Cc2cccc(F)c2)c1,inactive
